The structures appear in SMILES notation. Records with an inconclusive call do not appear. Active and inactive are the calls of the source. Calls come from the whole dose curve; as a rule, active = well fitted inhibition curve with a large enough effect; inconclusive = small, poorly fitted or top-dose-only effect; inactive = flat fitted curve, though single readings scatter.

Common to all, as to assay: qHTS profiling for inhibitors of Plasmodium falciparum proliferation (AID 504749); note: nearly all actives have a fitted effect of over 60% in size
Common to all, as to settings: P. falciparum in erythrocytes, SYBR Green DNA, 72 h; series mostly up to 28.7 µM
On the technique in general: In qHTS, concentration-response curves come from the screen itself.

Assay [1] relates to CP315. The method, boiled down: (§1)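 Three-day growth assay of blood-stage parasites in erythrocytes (0.3% parasitemia, 2.5% hematocrit) at 37 C, 5% CO2, quantified by SYBR Green DNA staining after overnight detergent lysis.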
Assay [2] concerns CP325. The method, boiled down: as §1
The test system of assay [3] is CP329. The method, boiled down:
as §1

Assay [4] deals with DFO2036. The method, boiled down: as §1
The test system of assay [5] is DIV30. The method, boiled down:
as §1

Assay [6] deals with Dd2. The method, boiled down:
as §1

In assay [7] the test system is ECU. The method, boiled down:
as §1

The subject of assay [8] is FAB9. The method, boiled down:
as §1

Assay [9] has as its system HB3. The method, boiled down: as §1
Assay [10] concerns ICS. The method, boiled down: as §1
The test system of assay [11] is JCK. The method, boiled down: as §1
The test system of assay [12] is N140. The method, boiled down: as §1
Assay [13] has as its system P94_40. The method, boiled down: as §1
Assay [14] has as its system PAD. The method, boiled down: as §1
Assay [15] concerns PC15. The method, boiled down:
as §1

The test system of assay [16] is CP335. The method, boiled down: as §1
Assay [17] has as its system GB4. The method, boiled down: as §1
Assay [18] relates to P93_24. The method, boiled down: as §1
Assay [19] concerns DIV14. The method, boiled down:
as §1

Assay [20] concerns DIV17. The method, boiled down: as §1
Potency is the fitted concentration of half-maximal effect.

Take `NCc1ccc(S(N)(=O)=O)cc1`: the outcome in [1], in assay [2], in [3] and in assay [5] was inactive. The Potency entry in assay [4], in assay [6], in assay [7], in assay [8], in assay [11] and in assay [12] was “inactive” in each case. The Potency entry in assay [13], in assay [14] and in [15] was “inactive” each time. In addition, the Potency in [9] was 3980 nM (active); in assay [10], 2510 nM (active).
Turning to `NC(=O)CCCCC1CCSS1` (configuration not stated), the call in assay [1], in assay [2] and in assay [3] was inactive. The Potency entry in assay [16], in [4], in assay [6], in assay [8], in [11] and in assay [12] was “inactive” throughout. The Potency result in assay [15] is “inactive”.
Regarding `CC1CCN(CCCC(=O)c2ccc(F)cc2)CC1`, the molecule was called inactive in [1], in [2], in assay [3] and in [5]. Besides, the Potency result in [4], in assay [6], in assay [7], in [8], in [17] and in assay [9] was “inactive” each time. In addition, the Potency result in [10], in [11], in [12], in [18], in assay [13] and in [14] was “inactive” throughout. Also, the Potency entry in assay [15] is “inactive”.
`CC(=O)OC[C@H]1O[C@@](COC(C)=O)(O[C@H]2O[C@H](COC(C)=O)[C@@H](OC(C)=O)[C@H](OC(C)=O)[C@H]2OC(C)=O)[C@@H](OC(C)=O)[C@@H]1OC(C)=O`: the outcome in assay [1], in [2] and in assay [5] was inactive. Moreover, the Potency result in [16], in assay [19], in assay [20], in assay [6], in assay [8] and in assay [17] was “inactive” throughout. In addition, the Potency result in assay [9], in assay [10], in assay [11] and in assay [15] was “inactive” in each case. Besides, the Potency in assay [13] is 2820 nM (active).
`COC(=O)c1ccc(O)cc1`: the molecule was called inactive in assay [2], in assay [3] and in assay [5]. For the same molecule, the Potency result in [16], in assay [4], in [19], in assay [20], in assay [6] and in [7] was “inactive” throughout. Besides, the Potency result in [8], in assay [17], in assay [9], in assay [10], in assay [11] and in [12] was “inactive” throughout. Also, the Potency entry in [18], in assay [13], in assay [14] and in assay [15] was “inactive” in each case.
Take `CCCCCCCCCCOc1cc2c(=O)c(C(=O)OCC)c[nH]c2cc1OCC`: the molecule was classed as inactive in assay [1]. Further, the Potency in assay [16] is 1.3 nM (active); in assay [4], 1.4 nM (active); in assay [19], 5.4 nM (active); in assay [20] it was 6.7 nM (active); in assay [6] it was 2.8 nM (active); in assay [7], 2.8 nM (active). For the same molecule, the Potency is 5 nM (active) in [8]; 2.1 nM (active) in assay [17]; 2 nM (active) in [9]; 3.2 nM (active) in assay [10]; 35.5 nM (active) in [11]; 2.2 nM (active) in assay [12]. Further, the Potency in [18] is 3.2 nM (active); in [13] it was 3.2 nM (active); in [14], 3.5 nM (active); in assay [15], 6.3 nM (active).
Regarding `O=C1C(c2[nH]c3ccccc3c2O)=Nc2ccccc21`, the molecule was classed as inactive in assay [1] and in [3]. Also, the Potency entry in [16], in assay [4], in assay [6], in [8] and in assay [11] was “inactive” throughout.
As to `O=C(c1ccccc1)C(O)c1ccccc1` (configuration not stated), the result in [1], in assay [2], in assay [3] and in [5] was inactive. Also, the Potency result in assay [16], in assay [4], in [6], in [7], in [8] and in assay [9] was “inactive” each time. Moreover, the Potency result in assay [10], in assay [11], in assay [12], in assay [18], in assay [13] and in assay [14] was “inactive” each time. Also, the Potency entry in [15] is “inactive”.
As for `CCCNC(C)(C)COC(=O)c1ccccc1`, the call in assay [1], in [2], in assay [3] and in [5] was inactive. Also, the Potency entry in assay [4], in assay [19], in assay [20], in [6], in assay [7] and in assay [8] was “inactive” in each case. For the same molecule, the Potency entry in [9], in [10], in [11], in [12], in assay [18] and in [13] was “inactive” throughout. The Potency entry in assay [14] and in assay [15] was “inactive” in each case.
As to `Cc1[nH]c(C)c(Cl)c(=O)c1Cl`, the outcome in assay [1], in [2] and in assay [5] was inactive. The Potency result in assay [4], in assay [19], in [20], in assay [6], in assay [7] and in assay [8] was “inactive” each time. The Potency result in assay [9], in assay [11], in assay [12], in assay [18], in assay [13] and in assay [14] was “inactive” in each case.
For the molecule `CCCCCC(C)N` (configuration not stated), the molecule was called inactive in assay [1], in assay [2], in assay [3] and in assay [5]. In addition, the Potency result in assay [4], in assay [19], in assay [8], in assay [17], in assay [11] and in [15] was “inactive” throughout. Moreover, the Potency was 11200 nM (active) in assay [6] and 5010 nM (active) in [10].
As to `CCCCCCCCCCC(CO)CCCCCCCC` (configuration not stated), the molecule was classed as inactive in assay [1], in assay [2], in [3] and in assay [5]. For the same molecule, the Potency result in assay [16], in assay [4], in assay [6], in assay [7], in [8] and in assay [9] was “inactive” throughout. Further, the Potency entry in assay [11], in assay [12], in assay [13], in [14] and in assay [15] was “inactive” throughout. Further, the Potency in assay [10] was 8910 nM (active).

(Values after PubChem BioAssay (NCATS).)
